Reference: the supplement of paper PMC6555819

The sequences below were run on PPARg:RXRa 90nM:30nM, anti-RXR (NR concentration 90 nM, RXRa partner concentration 30 nM) (assay: PBM binding z-score (relative to random genomic background probes); higher = stronger binding; sequences stand for … in GC…GCGATTGACAGCGTAGAATGAAGG).
How it was run: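 Custom Agilent 4×180K protein-binding microarrays carried double-stranded probes. Their 34-nt variable regions held direct-repeat seeds, single-nucleotide variants, half-site ablations and random human genomic background sequences. Arrays were incubated 1 h with ligand-free nuclear receptor dimers in PBS pH 7.4, 2% milk, 0.02% Triton X-100, 1 mM DTT, 0.2 mg/mL BSA and 0.4 mg/ml salmon testes DNA. Antibodies against each partner (one per run) detected binding, and scanned fluorescence was regression-normalized. Binding z-scores use random background probes as reference.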

Sequence | PBM binding z-score
TCATATAGGTAAACAGGTGAAACTCCGTAAGTTA | 3.7
TCTAGCAAGCCAGAGGGTCACTCAAGAGGTACGG | 1.28
ACAGACCGGTGAGTGAAGGTAACTCAGCTGGACG | -1.01
CCGACTGGGGCAAGATTACCATAACGCACAGCCA | -0.513
GGAACGAGGGCAAAGTCGATAGCATCTGTCGACG | 2.36
ACTATCAGTTGAGACGAGGGCAACCGATAGGTTG | -0.0981
AATACACGGTCACTAGGCCAGAGTAGGTACGAAT | 1.15
TCTCGGAGGACACGAGAGGTCAGAGCTCGACATC | 1.48
ACAGACAGGTGATGAACGTAACTCAGGCTATCAT | -0.194
ATACCAAGGTGATCGTGAGGTCGTTGTTACTAAC | 0.535
GCTACCAGGCCATTTGGGTCACTCAATGACGGGC | 0.658
TCGAGTCGGTTACCAATGGGGCATTCAGCTTTCT | 0.526
TATCGGAGGACACGAAGGTCAGAGCTTTCCAGAG | 0.613
ATCGAAAGGTCGTTAGGTGAGTATACAGAAAGGC | 2.27
AGTCAAAGTTCATCTAGGTAACGTACGATATGCT | 5.86
ACAGACAGGTGATTAAGGTAACTCAGGCTATCAT | 0.0739
AGTCAAAGTTCACTAGGTAACGTATGATTCAGCT | 5.54
TCTAATAGTTGAAGGGCAACCGACGAGTCCGTTT | 2.9
GCTAGCAGGCCTTTTGGGTCACTCAATGACGGGC | -0.138
GCTTACGGGTCAAAGGTTATATCATGAATAGAAT | 11.1

Sequence | PBM binding z-score
TCTAGTTGCTCACGGAGGTCACACACGACGGGTA | 2.76
CTCGAAAGATCGTGCTCAGGTGAGTATACCAAAC | -0.424
TTACCAAGGAGAAAGGTCGTTGATGCACGCCTTG | 3.74
GCTATTAGTTGAAAGGGCATCCGAATGATTCTCG | 3.96
ATATGTGGGTTAAGGGTCATTCAGGTTGGTTCGC | 11.3
TAGCCTAGGTCATGCGGGCCGGTATAGTGTCGGC | 1.79
ATCTCTAGGTAAAGATAGTTCGGTGAATGCAAAT | 0.213
TAGTCTAGGTCAGATCGGGCCAGTATACGCTATA | 1.92
AGTCAAAGTTCAGGACGAGGTAACGTCAAGCACG | 4.04
TCTGCTAGGTCAACGCTGGTCAGCTAATCTGCTA | 2.54
TCTTGTAGACCAGCAGGTTAAGAAAGCTGGCCAA | 1.96
CCTAGTTGGTTAGGAGGTCACACACCGGATATGA | 2.81
TCTCGGAGGACACGAAGGTCAGAGTTTTCCAGAG | 1.87
GCTTACGGGTCAAAGGTTATAGGATGAATAGAAT | 10.9
TCTTGTATATCAAAGGTTAAGAAAGCCGAAGCCT | 7.96
CGTCCAAGGTTAATGCTAGGTCAGTGAAAGCATT | 0.133
CGAACTAGGTCATCGACAGGACAGTGAATAGTAA | 5.7
CCATACAGGTGAGAAGGTAACTCAGCCTCGATTA | 1.26
CAAATTAGGTCAAGAGGTCAAAGTCCGCTTCCCG | 9.12
TCATATAGGTAATACGGGTGAAAGTCGGCATCTA | 3.07
